Among the data in the supplement of paper PMC10681739 are ETS1 binding intensity and RUNX1 binding intensity values, retold here.

One test has as its target T1, ETS1 (UniProt P14921).
T1 sequence: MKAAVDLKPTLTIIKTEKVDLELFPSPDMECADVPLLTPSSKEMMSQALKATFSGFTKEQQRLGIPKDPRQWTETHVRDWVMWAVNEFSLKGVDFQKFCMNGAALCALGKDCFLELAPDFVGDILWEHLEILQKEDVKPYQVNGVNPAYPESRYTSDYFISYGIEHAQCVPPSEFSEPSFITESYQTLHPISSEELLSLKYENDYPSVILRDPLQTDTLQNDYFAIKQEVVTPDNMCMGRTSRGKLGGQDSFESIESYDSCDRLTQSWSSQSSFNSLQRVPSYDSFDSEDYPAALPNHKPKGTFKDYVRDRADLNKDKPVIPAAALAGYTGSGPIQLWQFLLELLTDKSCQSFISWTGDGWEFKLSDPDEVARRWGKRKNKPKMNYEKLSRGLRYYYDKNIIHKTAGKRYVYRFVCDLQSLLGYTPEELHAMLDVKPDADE
Nature of the test: ETS1 binding intensity (PBM fluorescence), ETS1 alone (arbitrary fluorescence units); higher = stronger binding. The conditions noted are these: ETS1 concentration 1 nM; RUNX1 concentration 0 nM.

In test [1] the target is RUNX1 (UniProt Q01196). Nature of the test: RUNX1 binding intensity (PBM fluorescence), RUNX1 alone (arbitrary fluorescence units); higher = stronger binding. Conditions: RUNX1 concentration 2 nM; ETS1 concentration 0 nM. How it is done: (§1)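 Cooperative gcPBM on 36-bp genomic probes with neighbouring ETS1 and RUNX1 sites. Recombinant human RUNX1 (2 nM) was incubated alone or with ETS1 (25 nM) and detected with anti-RUNX1 antibody plus Alexa488 secondary. Values are medians over 4 replicate spots; the RUNX1+ETS1 data were normalised to the RUNX1-only data. The probes sit in constant array flanks that are not printed.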

The target in test [2] is RUNX1 (UniProt Q01196). Nature of the test: RUNX1 binding intensity (PBM fluorescence) in presence of ETS1, normalised to RUNX1-only experiment (arbitrary fluorescence units); higher = stronger binding. The conditions noted are these: RUNX1 concentration 2 nM; ETS1 concentration 25 nM. How it is done: as §1
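Throughout, for RUNX1 binding intensity (PBM fluorescence) in presence of ETS1, normalised to RUNX1-only experiment: Full-length recombinant human ETS1 or RUNX1 bound to double-stranded 36-bp genomic probes on microarrays, detected by protein-specific primary antibody and Alexa488 secondary, spot fluorescence as median of four replicate spots.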
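Throughout, for RUNX1 binding intensity (PBM fluorescence), RUNX1 alone: Full-length recombinant human RUNX1 bound to double-stranded 36-bp genomic probes on a high-density microarray, scored as Alexa488 fluorescence per spot via anti-RUNX1 antibody, median of four replicate spots.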

Chain of RUNX1 (Q01196 whole entry): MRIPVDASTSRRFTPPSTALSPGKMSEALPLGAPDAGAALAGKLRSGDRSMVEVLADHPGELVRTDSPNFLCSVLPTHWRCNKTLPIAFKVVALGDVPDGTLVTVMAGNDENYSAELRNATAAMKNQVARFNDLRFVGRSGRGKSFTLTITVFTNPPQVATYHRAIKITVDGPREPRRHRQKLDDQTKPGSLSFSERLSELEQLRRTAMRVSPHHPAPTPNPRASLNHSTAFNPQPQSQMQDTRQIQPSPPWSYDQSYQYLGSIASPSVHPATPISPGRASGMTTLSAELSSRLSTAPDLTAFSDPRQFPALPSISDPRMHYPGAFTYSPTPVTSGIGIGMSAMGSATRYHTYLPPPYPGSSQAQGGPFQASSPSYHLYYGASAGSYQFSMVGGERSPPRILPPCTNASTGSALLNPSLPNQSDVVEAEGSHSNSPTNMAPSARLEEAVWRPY

Regarding CACTTCCTCTGTGACTGCAGGTTTCCAACCACAAGC, in the test with ETS1, the ETS1 binding intensity was determined as 601. Also, the RUNX1 binding intensity came out at 988 with RUNX1 [1] and 2370 in the test with RUNX1 [2].
CAGCAAAAGGCAGGATGTGGTTAAAACTGTGCTCTG gave an ETS1 binding intensity with ETS1 of 4320. Moreover, the RUNX1 binding intensity came to 1110 with RUNX1 [1] and 17100 with RUNX1 [2].
The matching figures for TCATGCTGCTTCCTGCCCAACCCGCAGTTCCGATAA: 890, 1120 and 2350.
For CTTTCGGGGGCGGAAGTTGCGGTGCATTGTAGGTTC, in that order: 7760, 955 and 2800.
In the test with ETS1, AGCTAGGACAGGATGTGAAAACCACACTGACAAAGT gave an ETS1 binding intensity of 2620. Also, the RUNX1 binding intensity stood at 919 with RUNX1 [1] and 3510 with RUNX1 [2].
The matching figures for CGGGGCTTCCGGCGCGCTGCCTTGTGGGCACGGTAG: 591, 711 and 1390.
Sequence CTTTAAGGAGGCGGAAAAGTTAACCGCGATGGGCAG displayed an ETS1 binding intensity with ETS1 of 533. The RUNX1 binding intensity with RUNX1 [1] was found to be 996; with RUNX1 [2] it was 1050.
GTTGAGTTCCGGGGGAGGTTGAGTTCCTGCGGTCAA came in with an ETS1 binding intensity in the test with ETS1 of 397. The RUNX1 binding intensity with RUNX1 [1] stood at 1220; with RUNX1 [2] it was 2450.
In the test with ETS1, GGACCCAGCAGAGGATGTGGTTACAGGGCCATGATA had an ETS1 binding intensity of 720. Also, the RUNX1 binding intensity was determined as 836 in the test with RUNX1 [1] and 2170 in the test with RUNX1 [2].
Sequence CACCTCGGGGGTTTCCGGTCCGTGGTTAGCTCCTTC yielded an ETS1 binding intensity with ETS1 of 2600. In addition, the RUNX1 binding intensity with RUNX1 [1] was found to be 1030; in the test with RUNX1 [2], 2930.
The matching figures for AAACCAGAGAGGAAGTGGCACCACATGGCCAGACTG: 2030, 755 and 1140.
The matching figures for TGGGGGATGGCAGCAGGATGTGGTTATCTCAGAAAG: 3330, 814 and 1940.
Turning to GGCCTCGGCCACATCCGGGTTCCACCGCAGATTCGG, in the test with ETS1, the ETS1 binding intensity was determined as 1850. Moreover, the RUNX1 binding intensity with RUNX1 [1] is 819; with RUNX1 [2], 6490.
For the sequence GCCCAGGGAAGCACTTCCTGCGGGGCGCGGTGCAGC, the ETS1 binding intensity with ETS1 was found to be 1030. Also, the RUNX1 binding intensity in the test with RUNX1 [1] stood at 744; with RUNX1 [2], 1500.
On to CAAGGCACCAACGGATGTGGTATCTGGTGAGGGCTT, for which, in the test with ETS1, the ETS1 binding intensity came out at 2150. In addition, the RUNX1 binding intensity in the test with RUNX1 [1] was 846; with RUNX1 [2], 2430.
AATCCACCGGAAACACTTAGACGCCGCAACCCCAGT: the ETS1 binding intensity with ETS1 amounted to 3660. The RUNX1 binding intensity in the test with RUNX1 [1] is 895; with RUNX1 [2] it was 1590.
For GACAGACCTTAGGAAGTCGCGGTTTCATCAGGGCTT, in that order: 422, 916 and 1220.
With GGTGCCTGGGGAGGATGTGGGCTGACTGGGAGGGGT, the ETS1 binding intensity with ETS1 turned out to be 870. For the same sequence, the RUNX1 binding intensity came to 869 in the test with RUNX1 [1] and 974 in the test with RUNX1 [2].
For TGGGCAGGAAGTGGTATCTGATTGTGGTTTTGATTT, in that order: 3960, 1360 and 8180.
As to TCCGGAAGTGGCACTGATGGGCGCCTGCGGCGGGGG, the ETS1 binding intensity with ETS1 is 2720. Also, the RUNX1 binding intensity with RUNX1 [1] stood at 758; with RUNX1 [2] it was 1030.
For CTCTCACTTCCCGTGTGAGAAAAACCACAGAAAAGC, in that order: 651, 1890 and 4200.
In the test with ETS1, CGGGGACCACTGTCAGGATGTGGTCACTGGAGTCAC came in with an ETS1 binding intensity of 907. The values for the RUNX1 binding intensity with RUNX1 [1] and in the test with RUNX1 [2] were 707 and 1420, respectively.
For AGGACCGGAAGTGCCCGAGGGCGGCCGCAGAACGGT, in that order: 8870, 719 and 1320.
Consider AGGACGGGCGGAAGTGGCTGCGGTGGATGGTGGGAG, for which the ETS1 binding intensity with ETS1 came to 4180. The RUNX1 binding intensity with RUNX1 [1] was 797; with RUNX1 [2], 3180.
GATTGTTATGTCCGGAAACCGCTTATCAGAGCCCTG had an ETS1 binding intensity with ETS1 of 2870. The RUNX1 binding intensity with RUNX1 [1] worked out at 861; in the test with RUNX1 [2], 1590.
The matching figures for TCTCTATGGTTTCCGTTGGGTGTGTGGTTTTTTTGT: 579, 1130 and 2050.
GGTTTCGCTTCCGGGTTAGGCGGCCGCAGAAGCGTA yielded an ETS1 binding intensity with ETS1 of 947. Moreover, the figures for the RUNX1 binding intensity with RUNX1 [1] and with RUNX1 [2] were 790 and 1980, respectively.
The matching figures for AAGAAAAAGGGAGGATGTGGTTTAGCAAAAGCACTG: 1420, 920 and 2230.
For GTCACAGGAAAGAAGGAGCCTCGCCTTAACCGCACC, in that order: 447, 1170 and 1310.
CAAGTAATCTGCTCAGGAAGTGGTTTGAATAGAGGA returned an ETS1 binding intensity with ETS1 of 2540. Besides, the RUNX1 binding intensity with RUNX1 [1] is 743; in the test with RUNX1 [2], 977.
The matching figures for TCAGGGGAGCGAGCAGGAAGTGGTAAGATTTGATAG: 3680, 696 and 1230.
In the case of TTCACAACACAGGATGTGCGGTATTATACGGCAAAG, the ETS1 binding intensity in the test with ETS1 came out at 5120. For the same sequence, the RUNX1 binding intensity with RUNX1 [1] came to 898; with RUNX1 [2], 2390.
The matching figures for CAGAGCCAAACATGCGGAAGTGGTTACGTGTACTAG: 3280, 795 and 1900.
In the test with ETS1, GGGTTGGGTGCCGGATGCGGTGAGTGAGGTTCTCAT yielded an ETS1 binding intensity of 2930. Moreover, the RUNX1 binding intensity with RUNX1 [1] worked out at 917; in the test with RUNX1 [2], 4260.
The matching figures for GAGGGGGAGGTTTCCGGGGCCTGTGGTTACTACACT: 438, 943 and 1910.
AAGTTGATTTCCGGGTAGTCTGTGGTTTCCTAATCA returned an ETS1 binding intensity with ETS1 of 1040. For the same sequence, the RUNX1 binding intensity with RUNX1 [1] was 1210; with RUNX1 [2], 3880.
As to TGTGTCACTTCCCTATCTGTTGCGGTTGTTCACTCC, the ETS1 binding intensity with ETS1 was 409. Also, the RUNX1 binding intensity was 1340 with RUNX1 [1] and 2930 in the test with RUNX1 [2].
The matching figures for TGGTTTCTCACTGGCGGATGTGGGTGGGTCGCCTCC: 4130, 723 and 1100.
Consider CAGAGCAGAGAGGAAGTGGTGGTGGCCACAGTCCCA, for which the ETS1 binding intensity in the test with ETS1 came to 1760. Moreover, the RUNX1 binding intensity stood at 686 in the test with RUNX1 [1] and 1220 with RUNX1 [2].
Take AACAGGCAAAGGACAGGATGTGGTGAGCGTCGGCCC: in the test with ETS1, the ETS1 binding intensity was determined as 4150. The RUNX1 binding intensity in the test with RUNX1 [1] turned out to be 774; with RUNX1 [2], 3040.
For GTTCAGCAGGAAGTGGATGTGGATGTGTGGTTGCCA, in that order: 3230, 826 and 1290.
The matching figures for GGGTCGCGGCCTTCCGGCGAACGCGGTTACCGTGGA: 555, 853 and 1380.
